Data from PubChem BioAssay (NCATS).
Inconclusive results are not listed. The call rests on the fitted dose curve; in most records, active means well fitted curve in either direction with a large enough effect (not every such curve was filed as active); inconclusive means small, poorly fitted or top-dose-only effect, or another doubt; inactive means flat fitted curve, though single readings scatter.

Assay: AP1 Signaling Pathway (AID 357);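 further: ME-180 reporter cells stimulated with EGF at its EC50 level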
Conditions: ME-180 (cervical carcinoma) AP-1-bla reporter, EGF-induced, beta-lactamase ratio, 5 h; at 17.2 µM (top of the series) unless noted
Method in brief: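 Titration-series screen for positive or negative modulators of EC50 EGF-induced signaling in ME-180 cells carrying an AP-1-driven beta-lactamase reporter. After 5 hours at 37 degrees Celsius, CCF4 460nm/530nm emission ratio gave %Activity; AC50 values derived.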
On the % scale 0 is the no-effect control and ±100 the full control effect.

Activity change, negative = inhibition, inactive:
CC(C)(C)C1=Nn2c(nnc2-c2ccco2)SC1 2.22%
CN1C(=O)c2c(sc3c2CCCC3)NC1c1ccccc1O (stereo not given) -12.2%
CCN(CC)CCCN1C(=O)C(=O)/C(=C(/O)c2ccc(Cl)cc2)C1c1ccccn1 (stereo not given) -3.4%
COc1ccc(OC)c(C2=Nn3c(nnc3C3CCCCC3)SC2)c1 -18.2%
CC(=O)C1=C(NC(=O)c2ccccc2F)C[C@@H]2[C@H]1C2(C)C -3.24%
CC(=O)Nc1ccc(Oc2ccc3nc(C)[nH]c3c2)cc1 -4.84%
COc1cccc(OC)c1-c1nn2c(-c3ccccc3Cl)nnc2s1 -22.5%
COc1cc(C2Nc3cccc4cccc(c34)N2)cc(OC)c1OC(C)=O 19.9%
COc1cccc(/C(O)=C2\C(=O)C(=O)N(c3ccccn3)C2c2ccccc2OC)c1 (stereo not given) -8.01%
CC12CN3CC(C)(CN(C1)C3c1ccc(Cl)cc1Cl)C2O (stereo not given) 3.94%
COc1ccc(-c2ncncc2-c2csc(C)n2)c(O)c1 2.87%
COc1ccccc1N1CCN(C2CCN(C(=O)c3cccs3)CC2)CC1 4.38%
CSC1=C(C#N)C(C)CC(=O)N1 (stereo not given) 3.08%
N#Cc1nc(-c2cccs2)oc1NCCc1ccccc1 -17.4%
COC(=O)C(NC(=O)c1ccco1)(Nc1nc(C)cs1)C(F)(F)F (stereo not given) -3.01%
CCOC(=O)CSc1nc(NC#N)nc(N(CC)CC)n1 8.62%
CCOc1nnnc2c1sc1nc(N3CCOCC3)c3c(c12)CC(C)(C)OC3 -7.69%
C1CNCCNCCCNCCNC1 1.85%
Cc1ccc(C(=O)NCC(C)(C)O)cc1 9.77%
CCC(=O)O[C@@H]1CC(=O)O[C@H](C)CC=CC=C[C@@H](O)[C@H](C)C[C@H](CC=O)[C@H](O[C@H]2O[C@H](C)[C@@H](O[C@H]3C[C@@](C)(O)[C@@H](OC(=O)CC)[C@H](C)O3)[C@H](N(C)C)[C@H]2O)[C@H]1OC 1.11%
C=CCNc1nc(-c2cccc(OC)c2O)nc2ccccc12 20.2%
O=C(CNC1=NCCC1)c1ccc2c(c1)OCCO2 5.51%
CCCC(=O)Nc1sc2c(c1C#N)CCCC2 -16.2%
COc1ccc(C(=O)Nc2nc(N)n(-c3ccccc3)n2)cc1OC -0.0315%
COC(=O)c1ccc(Cn2c(O)c(N=O)c3ccccc32)o1 -14.4%
C=CCn1c(-c2ccc(OC)c(OC)c2)n[nH]c1=S 1.93%
CCOC(=O)C1CSc2[nH]c(=O)sc2C1c1ccccc1 (stereo not given) 0.248%
COC(=O)CSc1nc(C)c(C(C)=O)cc1C#N 4.99%
Cc1c(C(=O)O)c(=S)sn1CCOc1ccccc1 -0.1%
Cn1ncc2c(Nc3ccccc3Br)ncnc21 5.55%
CCOC(=O)COn1c(=O)c(-c2ccc(OC)c(OC)c2)[n+]([O-])c2ccccc21 -0.29%
CC(=O)c1cc2c(=O)c3ccccc3oc2nc1C -1.73%
O=C(OCC#CCSc1nnc(-c2ccccc2)o1)c1cccs1 -3.3%
O=C(NCC(F)(F)F)Nc1nnc(C(F)(F)F)s1 -9.88%
CCCCOc1ccccc1P(=O)(O)CP(=O)(c1ccccc1)c1ccccc1 -13.5%
Cc1cc(=O)oc(C)c1C(=O)NCC1CCCO1 (stereo not given) 2.9%
CN1CCN(Cc2c(O)c(Cl)cc3c(-c4ccccc4)cc(=O)oc23)CC1 -17.1%
COc1ccc(C(C)=O)cc1CSCCC(=O)O 3.88%
O=C(c1coc(=O)c(Br)c1)N1CCOCC1 6.25%
COC(=O)CN(c1nc(C)cc(OC)n1)S(=O)(=O)c1ccccc1 -9.15%

Assay: NFAT Signaling Pathway (AID 444);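 further: carbachol stimulus at about its EC50 of 1 µM final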
Conditions: Jurkat NFAT-bla M1, carbachol, beta-lactamase ratio, 5 h; at 17.2 µM (top of the series) unless noted
Method in brief: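 Jurkat cells with NFAT-driven β-lactamase reporter and co-expressed M1 receptor, stimulated with carbachol (final 1 uM, ~EC50), compound titration, 5 h at 37 °C. CCF4 loaded 1 h at RT; 460/530 nm ratio gave %activity and AC50.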

Activity change, negative = inhibition, inactive:
CC(C)(C)C1=Nn2c(nnc2-c2ccco2)SC1 11.1%
CN1C(=O)c2c(sc3c2CCCC3)NC1c1ccccc1O (stereo not given) -10.9%
CCN(CC)CCCN1C(=O)C(=O)/C(=C(/O)c2ccc(Cl)cc2)C1c1ccccn1 (stereo not given) 5.22%
COc1ccc(OC)c(C2=Nn3c(nnc3C3CCCCC3)SC2)c1 -5.08%
CC(=O)C1=C(NC(=O)c2ccccc2F)C[C@@H]2[C@H]1C2(C)C -24.2%
CC(=O)Nc1ccc(Oc2ccc3nc(C)[nH]c3c2)cc1 0.827%
COc1cccc(OC)c1-c1nn2c(-c3ccccc3Cl)nnc2s1 -8.73%
COc1cc(C2Nc3cccc4cccc(c34)N2)cc(OC)c1OC(C)=O 3.51%
COc1cccc(/C(O)=C2\C(=O)C(=O)N(c3ccccn3)C2c2ccccc2OC)c1 (stereo not given) 11.4%
CC12CN3CC(C)(CN(C1)C3c1ccc(Cl)cc1Cl)C2O (stereo not given) -12%
COc1ccc(-c2ncncc2-c2csc(C)n2)c(O)c1 -5.52%
COc1ccccc1N1CCN(C2CCN(C(=O)c3cccs3)CC2)CC1 -21.8%
CSC1=C(C#N)C(C)CC(=O)N1 (stereo not given) -0.632%
N#Cc1nc(-c2cccs2)oc1NCCc1ccccc1 -0.887%
COC(=O)C(NC(=O)c1ccco1)(Nc1nc(C)cs1)C(F)(F)F (stereo not given) 4.32%
CCOC(=O)CSc1nc(NC#N)nc(N(CC)CC)n1 -5.47%
CCOc1nnnc2c1sc1nc(N3CCOCC3)c3c(c12)CC(C)(C)OC3 -17.4%
C1CNCCNCCCNCCNC1 2.39%
Cc1ccc(C(=O)NCC(C)(C)O)cc1 -4.7%
CCC(=O)O[C@@H]1CC(=O)O[C@H](C)CC=CC=C[C@@H](O)[C@H](C)C[C@H](CC=O)[C@H](O[C@H]2O[C@H](C)[C@@H](O[C@H]3C[C@@](C)(O)[C@@H](OC(=O)CC)[C@H](C)O3)[C@H](N(C)C)[C@H]2O)[C@H]1OC 8.88%
C=CCNc1nc(-c2cccc(OC)c2O)nc2ccccc12 4.81%
O=C(CNC1=NCCC1)c1ccc2c(c1)OCCO2 -10.1%
CCCC(=O)Nc1sc2c(c1C#N)CCCC2 -0.791%
COc1ccc(C(=O)Nc2nc(N)n(-c3ccccc3)n2)cc1OC -1.36%
COC(=O)c1ccc(Cn2c(O)c(N=O)c3ccccc32)o1 18.3%
C=CCn1c(-c2ccc(OC)c(OC)c2)n[nH]c1=S 9.3%
CCOC(=O)C1CSc2[nH]c(=O)sc2C1c1ccccc1 (stereo not given) -1.24%
COC(=O)CSc1nc(C)c(C(C)=O)cc1C#N -0.342%
Cc1c(C(=O)O)c(=S)sn1CCOc1ccccc1 10.4%
Cn1ncc2c(Nc3ccccc3Br)ncnc21 17%
CCOC(=O)COn1c(=O)c(-c2ccc(OC)c(OC)c2)[n+]([O-])c2ccccc21 -6.08%
CC(=O)c1cc2c(=O)c3ccccc3oc2nc1C -16.9%
O=C(OCC#CCSc1nnc(-c2ccccc2)o1)c1cccs1 -29.9%
O=C(NCC(F)(F)F)Nc1nnc(C(F)(F)F)s1 -2.8%
CCCCOc1ccccc1P(=O)(O)CP(=O)(c1ccccc1)c1ccccc1 -17%
Cc1cc(=O)oc(C)c1C(=O)NCC1CCCO1 (stereo not given) -0.802%
CN1CCN(Cc2c(O)c(Cl)cc3c(-c4ccccc4)cc(=O)oc23)CC1 -1.47%
COc1ccc(C(C)=O)cc1CSCCC(=O)O 2.2%
O=C(c1coc(=O)c(Br)c1)N1CCOCC1 21.3%
COC(=O)CN(c1nc(C)cc(OC)n1)S(=O)(=O)c1ccccc1 -15.3%
